The nature of test [1]: Nuclear factor erythroid 2-related factor 2/antioxidant responsive element (Nrf2/ARE) small molecule agonists: qHTS cell viability counter screen in human keratinocytes (AID 1919968; active = well fitted curve in the direction sought with a large enough effect in the repeat runs; an effect the other way counts as inactive or inconclusive; note: nearly all actives have a fitted effect of over 55% in size; note: potency is the fitted concentration of half-maximal effect). Summed up: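 Cells of the KeratinoSens line were plated at 1,500 per well and left for 5 h before compound transfer from DMSO stocks. After a 23 h incubation (37 C, 5% CO2), CellTiter-Fluor was added. Signal was taken as fluorescence intensity 1 h later.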
(In general: Quantitative high-throughput screening tests each substance at several concentrations.)

Test [2] is described as follows: Nuclear factor erythroid 2-related factor 2/antioxidant responsive element (Nrf2/ARE) small molecule agonists: luciferase reporter gene qHTS assay in human keratinocytes (AID 1919969). Note: nearly all actives have a fitted effect of over 35% in size. Note: potency is the fitted concentration of half-maximal effect. On the technique in general: Reporter assays use an easily measured gene product as a stand-in for the process of interest.
For test [3], the target named is Gonadotropin-releasing hormone receptor (Homo sapiens) (UniProt P30968). Briefly: Human gonadotropin-releasing hormone receptor (GnRHR) small molecule agonists, calcium flux assay in GnRHR-HEK293 cells (AID 1920063). Note: nearly all actives have a fitted effect of over 35% in size. Note: potency is the fitted concentration of half-maximal effect. Summed up:
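Compounds dissolved in DMSO are pin-transferred onto dye-loaded GnRHR-HEK293 cells, which were seeded 18 h before at 37 C/5% CO2. Calcium signal is read as fluorescence intensity at 1 s intervals for 3 min.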
For orientation: A change in cytosolic calcium serves as a functional read-out for many receptors and channels.

Test [4] addresses KiSS-1 receptor (Homo sapiens) (UniProt Q969F8). Nature of the test: Human kisspeptin (KISS1R) small molecule agonists, calcium flux assay in KISS1R-HEK293 cells (AID 1920064; active = well fitted curve in the direction sought with a large enough effect in the repeat runs; an effect the other way counts as inactive or inconclusive). Summed up: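 Cell line: HEK293, stable human KISS1R. Dye loading 1 h at 37 C after 18 h culture. Read: kinetic fluorescence, 480/540 nm, 3 min at 1 s intervals.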
Test [5] can be described thus: G protein-coupled receptor (GPCR) small molecule agonists, calcium flux assay: HEK293 wild type cell line counter screen (AID 1920065). The method in brief:
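Tox21 10K compounds, 15 concentrations each in triplicate, pin-transferred in DMSO onto dye-loaded cells; kinetic read at 480/540 nm for 3 min, 1 s intervals.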

Test [6] is described as follows: p53 small molecule agonists, cell-based qHTS assay with rat liver microsomes (AID 1963578). Summed up:
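With rat liver microsomes and NADPH present (0.5 mg/mL final each), p53RE-bla cells are treated with compound for 16 h at 37 C. LiveBLAzer detection mixture is then applied for 2 h at room temperature in the dark.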

Test [7] in a line: p53 small molecule agonists, cell-based qHTS assay with human liver microsomes: qHTS cell viability counter screen (AID 1963579). Note: nearly all actives have a fitted effect of over 45% in size. Summed up: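 In this multiplexed counter screen, the reporter plates were subsequently treated with CellTiter-Glo so that cell viability, reflected by luminescence, could be recorded for p53RE-bla cells dosed 16 h with compounds under microsomal activation (HLM and NADPH).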

A short description of test [8]: p53 small molecule agonists, cell-based qHTS assay with rat liver microsomes: qHTS cell viability counter screen (AID 1963580). Note: nearly all actives have a fitted effect of over 45% in size. The method in brief:
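Rat liver microsome (0.5 mg/mL final) and NADPH (0.5 mg/mL final) co-incubation with compounds for 16 h at 37 C on HCT-116 p53RE-bla cells; cytotoxicity taken from intracellular ATP luminescence.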

The nature of test [9]: p53 small molecule agonists, cell-based qHTS assay: qHTS cell viability counter screen (AID 1963581). Note: nearly all actives have a fitted effect of over 45% in size. The method in brief:
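ATP content measured by luminescence in HCT-116 p53RE-bla cells treated 16 h at 37 C, same wells as the reporter screen.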

Test [10] is described as follows: p53 small molecule agonists, cell-based qHTS assay (AID 1963582; active = well fitted activation curve with a large enough effect in the signal ratio in the repeat runs, not every such curve was filed as active; the % refers to the signal ratio). The method in brief:
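16 h compound exposure (37 C) of p53 response element–bla cells, preceded by 5 h recovery at 37 C/5% CO2; read-out via LiveBLAzer B/G FRET substrate, 2 h RT, fluorescence intensity.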

The target in test [11] is 5-hydroxytryptamine receptor 2A (Homo sapiens) (UniProt P28223). Nature of the test: 5-hydroxytryptamine receptor 2A (HTR2A) small molecule antagonists, cell-based qHTS assay (AID 1963586). Note: nearly all actives have a fitted effect of over 45% in size. Summed up: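 CHO cells stably expressing human HTR2A were plated for 18 h at 37 C, then loaded with calcium dye for 1 h. Compounds were preincubated 5 min at room temperature before DOI (4 nM solution) was added. Kinetic fluorescence was read for 3 min.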

Test [12] shares this target. Nature of the test: 5-hydroxytryptamine receptor 2A (HTR2A) small molecule agonists, cell-based qHTS assay (AID 1963587). Note: nearly all actives have a fitted effect of over 30% in size. Summed up:
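Kinetic calcium-flux fluorescence (2 min, 1 sec intervals) after compound addition in agonist mode. HTR2A-CHO cells were cultured 18 h, then dye-loaded 1 h at 37 C.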

Test [13] concerns the target Muscarinic acetylcholine receptor M1 (Homo sapiens) (UniProt P11229). Briefly: Cholinergic receptor muscarinic 1 (CHRM1) small molecule antagonists, cell-based qHTS assay (AID 1963588). Note: nearly all actives have a fitted effect of over 40% in size. Summed up: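 Compounds were tested at 15 concentrations in three independent runs. Dye-loaded CHRM1-CHO cells were exposed 5 min at room temperature before stimulation by acetylcholine added at 50nM. Intracellular calcium was read kinetically on FDSS for 3 min.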

Test [14] shares this target. Nature of the test: Cholinergic receptor muscarinic 1 (CHRM1) small molecule agonists, cell-based qHTS assay (AID 1963589). Note: nearly all actives have a fitted effect of over 35% in size. The method in brief: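 Homogeneous fluorescence calcium flux, agonist mode. Human M1-expressing CHO cells; compound dosed at 15 concentrations, three independent runs; signal sampled every 1 sec.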
A short description of test [15]: cAMP Responsive Elements (CRE) small molecule agonists, cell-based qHTS assay (AID 1963590). Summed up: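 HEK 293T cells stably bearing CRE-bla were plated at 2,000 cells per well and rested 18 h. Compounds, positive controls or DMSO were added for 3 h at 37 C. LiveBLAzer B/G substrate was then loaded for 2 h at room temperature.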
Test [16] in a line: cAMP Responsive Elements (CRE) small molecule antagonists, cell-based qHTS assay (AID 1963591; active = well fitted inhibition curve with a large enough effect in the signal ratio in the repeat runs, not every such curve was filed as active; the % refers to the signal ratio). The method in brief:
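First, CRE-bla HEK293T cells settled 18 h at 37 C. Next, compound and 0.25 uM final NKH477 were applied for 3 h. Last, LiveBLAzer B/G substrate was loaded for 2 h at room temperature.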

Test [17] deals with Beta-2 adrenergic receptor (Homo sapiens) (UniProt P07550). Nature of the test: Adrenergic beta2 receptor (ADRB2) small molecule antagonists, cell-based qHTS assay (AID 1963592). Note: series mostly up to about 92 µM; nearly all actives have a fitted effect of over 50% in size. The method in brief:
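Assay format: CHO-ADRB2 cells, 18-20hr seeding at 37C/5% CO2, then compound plus 1nM isoproterenol agonist mix for 0.5hr RT. Homogeneous time-resolved fluorescence cAMP detection after 1hr, expressed as 665/615 nm ratio.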

Test [18] shares this target. Nature of the test: Adrenergic beta2 receptor (ADRB2) small molecule agonists, cell-based qHTS assay (AID 1963593).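 Note: CHO cells stably overexpressing human ADRB2.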 Summed up:
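CHO cells stably over-expressing ADRB2 were plated overnight at 37C, then dosed with compounds plus a stimulation mix containing 100uM IBMX and 25uM Ro-20-1724 for 0.5hr at room temperature. cAMP was measured by HTRF competition, 1hr.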

For test [19], the target named is D(2) dopamine receptor (Homo sapiens) (UniProt P14416). Nature of the test: Dopamine D2 receptor (DRD2) small molecule agonists, cell-based qHTS assay (AID 1963594). Note: nearly all actives have a fitted effect of over 35% in size. Summed up: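 cAMP accumulation in DRD2-HEK293 cells measured by HTRF after 1 h detection; compounds added 10 min before NKH477 (200nM […]) forskolin-analogue stimulation, 30 min at room temperature, with Ro20-1724 present at 0.1 mM final.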

For test [20] the target is unchanged. Nature of the test: Dopamine D2 receptor (DRD2) small molecule antagonists, cell-based qHTS assay (AID 1963595; active = well fitted inhibition curve with a large enough effect in the signal ratio in the repeat runs, with a control signal flat; the % refers to the signal ratio). Summed up:
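Antagonism was scored as restored cAMP in HEK293-DRD2 cells. These cells were stimulated with 200 nM NKH477 and 12 nM quinpirole for 30 min at room temperature, in the presence of 0.1 mM Ro20-1724.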

Several values for one entry are separate records, joined by “and”; a condition that tells them apart may be missing. Identical values can stand only once. Records with an inconclusive call do not appear. A structure can be active in one record and inactive in another. Activity calls are given as the source filed them. Unless noted, calls come from the whole dose curve.

Gonadotropin-releasing hormone receptor (Homo sapiens), sequence (P30968 whole entry, looked up): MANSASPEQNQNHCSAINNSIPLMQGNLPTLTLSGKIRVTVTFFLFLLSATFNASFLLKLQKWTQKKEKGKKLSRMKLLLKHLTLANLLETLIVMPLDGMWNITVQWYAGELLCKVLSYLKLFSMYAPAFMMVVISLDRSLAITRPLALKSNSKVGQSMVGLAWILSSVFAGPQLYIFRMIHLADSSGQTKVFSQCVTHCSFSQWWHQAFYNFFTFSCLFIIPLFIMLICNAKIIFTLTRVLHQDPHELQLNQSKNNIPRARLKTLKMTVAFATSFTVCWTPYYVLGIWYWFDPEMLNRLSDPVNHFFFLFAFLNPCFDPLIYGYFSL
5-hydroxytryptamine receptor 2A (Homo sapiens), sequence (P28223 whole entry, looked up): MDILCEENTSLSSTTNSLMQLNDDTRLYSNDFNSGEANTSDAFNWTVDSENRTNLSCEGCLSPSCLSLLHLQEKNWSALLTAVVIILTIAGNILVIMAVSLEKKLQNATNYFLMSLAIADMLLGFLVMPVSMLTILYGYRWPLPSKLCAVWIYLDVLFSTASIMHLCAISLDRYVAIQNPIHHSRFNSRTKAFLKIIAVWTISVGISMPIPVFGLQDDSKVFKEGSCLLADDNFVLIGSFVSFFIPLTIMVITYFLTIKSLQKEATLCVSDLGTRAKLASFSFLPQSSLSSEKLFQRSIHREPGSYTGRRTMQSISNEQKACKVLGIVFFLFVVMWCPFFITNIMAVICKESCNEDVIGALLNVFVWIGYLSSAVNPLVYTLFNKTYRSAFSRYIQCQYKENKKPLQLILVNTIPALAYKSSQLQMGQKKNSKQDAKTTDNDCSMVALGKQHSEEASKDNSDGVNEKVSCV
D(2) dopamine receptor (Homo sapiens), sequence (P14416 whole entry, looked up): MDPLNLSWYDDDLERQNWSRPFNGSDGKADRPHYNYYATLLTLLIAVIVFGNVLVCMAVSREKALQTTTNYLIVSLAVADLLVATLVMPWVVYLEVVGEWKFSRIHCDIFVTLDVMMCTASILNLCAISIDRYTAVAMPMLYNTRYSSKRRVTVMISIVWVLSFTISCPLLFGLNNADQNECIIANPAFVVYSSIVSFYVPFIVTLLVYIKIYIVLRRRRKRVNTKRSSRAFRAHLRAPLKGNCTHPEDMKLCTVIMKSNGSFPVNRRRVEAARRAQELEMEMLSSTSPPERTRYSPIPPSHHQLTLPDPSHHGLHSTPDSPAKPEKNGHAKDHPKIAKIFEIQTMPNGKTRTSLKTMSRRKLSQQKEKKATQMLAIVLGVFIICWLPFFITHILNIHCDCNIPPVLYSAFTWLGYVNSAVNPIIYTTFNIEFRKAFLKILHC
Beta-2 adrenergic receptor (Homo sapiens), sequence (P07550 whole entry, looked up): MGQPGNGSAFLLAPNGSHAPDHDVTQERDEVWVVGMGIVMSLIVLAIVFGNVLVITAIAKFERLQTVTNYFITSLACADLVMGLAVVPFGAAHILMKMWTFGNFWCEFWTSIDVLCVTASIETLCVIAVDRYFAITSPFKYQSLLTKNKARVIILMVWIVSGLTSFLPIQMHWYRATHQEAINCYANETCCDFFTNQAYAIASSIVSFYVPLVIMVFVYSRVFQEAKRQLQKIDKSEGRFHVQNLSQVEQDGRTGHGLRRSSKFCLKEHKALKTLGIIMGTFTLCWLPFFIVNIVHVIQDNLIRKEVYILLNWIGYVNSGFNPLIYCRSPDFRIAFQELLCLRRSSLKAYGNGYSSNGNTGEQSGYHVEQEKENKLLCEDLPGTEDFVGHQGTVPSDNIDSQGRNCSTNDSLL
Muscarinic acetylcholine receptor M1 (Homo sapiens), sequence (P11229 whole entry, looked up): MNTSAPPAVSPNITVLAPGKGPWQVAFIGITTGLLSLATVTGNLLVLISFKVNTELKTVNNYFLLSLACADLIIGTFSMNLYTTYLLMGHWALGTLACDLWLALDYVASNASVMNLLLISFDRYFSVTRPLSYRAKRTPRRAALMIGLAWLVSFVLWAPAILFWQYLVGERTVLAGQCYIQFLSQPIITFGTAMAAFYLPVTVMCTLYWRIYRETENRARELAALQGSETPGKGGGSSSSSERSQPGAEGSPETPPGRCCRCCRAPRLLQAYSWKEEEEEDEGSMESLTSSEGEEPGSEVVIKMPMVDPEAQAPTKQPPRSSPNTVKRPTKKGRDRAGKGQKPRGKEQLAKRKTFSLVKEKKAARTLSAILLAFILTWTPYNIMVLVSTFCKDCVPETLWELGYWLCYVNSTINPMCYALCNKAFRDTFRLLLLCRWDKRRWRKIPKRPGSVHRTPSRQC
KiSS-1 receptor (Homo sapiens), sequence (Q969F8 whole entry, looked up): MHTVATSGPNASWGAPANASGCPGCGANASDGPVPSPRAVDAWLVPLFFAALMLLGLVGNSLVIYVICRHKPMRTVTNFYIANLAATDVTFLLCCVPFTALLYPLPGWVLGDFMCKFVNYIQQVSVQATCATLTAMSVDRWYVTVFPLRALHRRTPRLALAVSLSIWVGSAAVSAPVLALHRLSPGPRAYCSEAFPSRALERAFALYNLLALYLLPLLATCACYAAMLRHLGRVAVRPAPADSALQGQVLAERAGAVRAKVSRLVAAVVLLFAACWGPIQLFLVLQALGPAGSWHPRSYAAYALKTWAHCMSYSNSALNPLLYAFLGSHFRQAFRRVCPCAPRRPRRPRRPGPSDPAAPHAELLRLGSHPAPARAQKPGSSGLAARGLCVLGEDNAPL

As for `OCCC(F)(F)C(F)(F)C(F)(F)C(F)(F)C(F)(F)C(F)(F)F`, the Potency result in test [1], in test [2], in [3], in test [4], in test [5] and in test [6] was “inactive” throughout. For the same compound, the Potency result in [7], in [8], in test [9], in test [10], in test [11] and in [12] was “inactive” throughout. Also, the Potency result in [13], in test [14], in test [15], in [16], in [17] and in test [18] was “inactive” throughout. The Potency entry in test [19] and in test [20] was “inactive” each time.

As to `CCc1occc(=O)c1O`, the Potency entry in [1], in test [2], in [3], in test [4], in test [5] and in test [7] was “inactive” in each case. The Potency result in test [10], in test [11], in test [13], in [14], in test [15] and in test [17] was “inactive” each time. Also, the Potency entry in test [18], in test [19] and in [20] was “inactive” in each case.

Regarding `O=C1c2cccc(O)c2C(=O)c2c(O)cccc21`, the Potency entry was “inactive and 3.35 µM (active)” in test [1]; 27.6 µM (active) in [2]. For the same compound, the Potency result in test [3], in [4], in test [5], in test [7], in [9] and in test [10] was “inactive” in each case. Moreover, the Potency result in test [11], in test [12], in test [13], in test [14], in test [15] and in test [17] was “inactive” each time. In addition, the Potency result in test [18], in test [19] and in test [20] was “inactive” in each case.

With `CN(C)c1ccc(C(=N)c2ccc(N(C)C)cc2)cc1`, the Potency is 24 µM (active) and 23.4 µM (active) in test [1]; 60.4 µM (active) and 52.4 µM (active) in [2]; 29.7 µM (active) in test [3]. Moreover, the Potency entry in test [4], in test [5], in [7], in test [8], in [9] and in test [11] was “inactive” in each case. The Potency entry in test [12], in [14], in [16], in test [18], in [19] and in test [20] was “inactive” each time.

For the compound `CCCCN(CCCC)CCCCCCN(CCCC)CCCC`, the Potency entry in test [1], in test [2], in test [3], in test [4], in test [5] and in test [6] was “inactive” in each case. The Potency entry in test [7], in test [8], in test [9], in [10], in [11] and in [12] was “inactive” throughout. The Potency result in test [13], in [14], in test [15], in [16], in [17] and in [18] was “inactive” each time. The Potency entry in test [19] and in test [20] was “inactive” each time.

In the case of `CCCCN=C(N)N=C(N)N`, the Potency entry in test [1], in [2], in [3], in test [4], in [5] and in test [6] was “inactive” each time. The Potency result in [7], in [8], in [9], in [10], in test [11] and in [12] was “inactive” throughout. Further, the Potency entry in [13], in test [14], in [15], in [16], in test [17] and in test [19] was “inactive” in each case. Besides, the Potency entry in [20] is “inactive”.

In the case of `NC(=O)NC1N=C([O][Al])NC1=O` (centres undefined), the Potency entry in [1], in test [2], in test [3], in test [4], in test [5] and in [7] was “inactive” each time. Also, the Potency entry in [8], in test [10], in test [11], in test [12], in test [13] and in test [14] was “inactive” in each case. The Potency result in test [15], in [16], in test [17], in test [18], in test [19] and in test [20] was “inactive” throughout.

Regarding `CC(C)C(=O)O`, the Potency result in [1], in [2], in test [3], in test [4], in test [5] and in test [6] was “inactive” throughout. For the same compound, the Potency entry in test [7], in [8], in test [9], in [10], in test [11] and in test [12] was “inactive” in each case. Moreover, the Potency entry in test [13], in [14], in test [15], in test [16], in [17] and in test [18] was “inactive” throughout. For the same compound, the Potency entry in test [19] and in test [20] was “inactive” in each case.

The record behind these values is PubChem BioAssay (Tox21).
